Screening results from PubChem BioAssay.
This is a sample that favours compounds with a hit; in the whole collection about 4% have one here.
Glioma ERSR ind = inducers of ER stress response in human glioma cells. U87-MG GRP78 promoter luciferase reporter, 16 h. Potency, µM, inactives show top-dose activation, hits mostly activators. actives 0.02% (n = 420,000). AID 602332; active = well fitted activation curve with a large enough effect; note: potency is the fitted concentration of half-maximal effect; series mostly up to about 76 µM; % of control where 0% means no effect; nearly all actives have a fitted effect of over 35% in size
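Stably transfected U87-MG human glioma cells carrying a GRP78-based luminescent sensor were seeded at 1000 cells/well, pin-dosed with compounds and incubated 16 h. Luciferase reagent was then added, and end-point luminescence was read after 10 min at room temperature.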
D1 antag = human D1 dopamine receptor antagonism; HEK293 TREx D1 cells, calcium flux, dopamine EC80; active compounds read low; activity change, negative = inhibition, % at 10 µM; actives 3.2% (n = 360,000); in the data active = activity change below about -30%; note: % is set by controls: 0 for no effect and ±100 for the full control effect
Target sequence (P21728 whole entry, looked up): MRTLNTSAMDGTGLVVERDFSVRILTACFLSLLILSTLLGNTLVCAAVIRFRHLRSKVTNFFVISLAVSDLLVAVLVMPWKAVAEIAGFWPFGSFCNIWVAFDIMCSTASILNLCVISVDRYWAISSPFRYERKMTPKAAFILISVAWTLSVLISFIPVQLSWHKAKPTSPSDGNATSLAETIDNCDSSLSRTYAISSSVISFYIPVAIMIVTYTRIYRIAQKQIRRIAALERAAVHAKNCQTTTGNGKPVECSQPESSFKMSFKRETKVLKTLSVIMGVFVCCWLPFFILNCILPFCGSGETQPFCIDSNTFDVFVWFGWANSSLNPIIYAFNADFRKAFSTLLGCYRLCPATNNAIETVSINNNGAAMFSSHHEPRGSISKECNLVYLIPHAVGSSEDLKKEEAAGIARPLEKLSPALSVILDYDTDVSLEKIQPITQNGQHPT
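Kinetic fluorescence of a calcium dye serves as the read-out. D1-expressing Hek293 Trex cells, induced overnight at 30 C, are exposed to compound for 180 s before an EC80 dopamine addition, then read 180 s further.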
TRHR PAM = allosteric enhancers of human TRH receptor; TRHR cells, fluo-8 calcium fluorescence, EC20 TRH enhancement; enhancement, % at 2 µM; actives 0.66% (n = 360,000); AID 493056; in the data active = enhancement above about 30%; note: 0% is about no effect
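Enhancer read-out: after compound pinning and an initial kinetic agonist-mode read, an EC20 of TRH (10 nM final) was injected and fluo-8 calcium signal (Ex 480/Em 530) followed at 1 s/cycle for 100 cycles in TRHR-expressing cells.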
D1 ag = agonists of human D1 dopamine receptor. P21728. HEK293 T-REx D1 cells, calcium flux, agonist mode. activation, % at 2 µM. actives 1% (n = 360,000); note: 0% is about no effect
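Inducible HEK293 T-REx D1 cells, force-coupled to calcium signalling, were plated at 4000 cells/well with tetracycline and held overnight at 30 C. After no-wash calcium dye loading, compound-evoked calcium rise over 180 s flagged agonists.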
TRHR ag = TRH receptor (human) agonism. actives 0.18% (n = 360,000). TRHR cells, calcium flux fluo-8, FDSS agonist mode. activation, % at 2 µM. P34981; note: 0% is about no effect
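Read-out: compound-evoked intracellular calcium rise in TRHR cells, fluo-8 dye, kinetic FDSS fluorescence at 1 s/cycle following a 10-cycle baseline. Cells cultured overnight before dye loading (30 min–1.5 h, RT).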
D1 PAM = enhances dopamine response at the human D1 receptor; potentiation, % at 10 µM; P21728; actives 0.036% (n = 360,000); HEK293 TREx D1 cells, calcium flux, dopamine EC20 potentiation; in the data active = potentiation above about 30%; note: 0% is about no effect
* hit, by the source's call; ? = inconclusive; / = no result shown; ! = a repeat was not active. Cut-off read from the data, not from the text of the source, unless noted: active = activation above about 30%; inactive = the rest.

SMILES | Glioma ERSR ind | D1 antag | TRHR PAM | D1 ag | TRHR ag | D1 PAM
O=[N+]([O-])c1ccc(S(=O)(=O)Nc2nnc(C(F)(F)F)s2)cc1 | -5% | -52* | 10 | 2 | 0 | -7
CSc1ncccc1C(=O)Nc1ccc(OC(F)(F)F)cc1 | 2% | -6 | -4 | 1 | -1 | -7
CCN(CC)C(=O)c1ccc2c(c1)N(Cc1ccccc1)C(=O)CS2=O (configuration not stated) | -2% | 13 | 33* | -3 | 0 | 0
CN(C)CCCN(C(=O)c1ccc(S(=O)(=O)N2CCOCC2)cc1)c1nc2cc3c(cc2s1)OCO3 | -5% | -1 | 3 | 1 | 1 | -1
Nn1c(SCC(=O)Nc2ccc3c(c2)OCCO3)nnc1-c1ccccn1 | 2% | -36* | 4 | 1 | 0 | -4
COc1ccc(C(C)(C)C)cc1NC(=O)c1c(C)noc1C | -2% | 4 | -1 | 0 | -2 | -2
COc1ccccc1CNC(=O)CCNS(=O)(=O)c1ccc2c(c1)CC(C)N2C(C)=O (configuration not stated) | -4% | -1 | 16 | 1 | 0 | 0
O=C(NCCc1ccc2c(c1)OCCO2)c1cccc(S(=O)(=O)N2CCCC2)c1 | 0% | 6 | -9 | 0 | 0 | -1
CCCCC(=O)Nc1nc(C)c(C(C)=O)s1 | 1% | -50* | 4 | 3 | 0 | /
Cc1ccc(CN(Cc2ccco2)C(=S)NCC(=O)NC2CC2)cc1 | 0% | -31* | -9 | 2 | -2 | -2
O=C(NCc1ccccc1Cl)c1ccc2c(c1)nnn2C1CCCC1 | -1% | -34* | 2 | 7 | 0 | -4
COC(=O)Nc1ccc(S(=O)(=O)NC2CCS(=O)(=O)C2)cc1 (configuration not stated) | -4% | -2 | -5 | 1 | -1 | 2
CCOC(=O)Cc1nn(C)c(=O)c2ccccc12 | -3% | 6 | 2 | 3 | 1 | -2
CC(=O)c1cccc(-c2ccnc3c2CC(C(=O)NCCc2ccccc2)O3)c1 (configuration not stated) | 1% | / | / | / | / | /
Nc1cccc2c1C(=O)N(C(=O)/C=C/c1cccc(F)c1)C2=O | ? | -10 | 31* | -1 | 0 | 1
O=C(c1ccoc1)N1CCCC(N2CCN(c3cccc(C(F)(F)F)c3)CC2)C1 (configuration not stated) | -3% | -7 | 9 | 1 | 1 | -4
Cc1ccc(NC(=O)C(c2ccccc2)C2CCCC2)cc1 (configuration not stated) | -2% | -34* | -6 | 7 | 2 | -10
Cc1ccc(NC(=O)Cc2nn(C)c(=O)c3ccccc23)cc1F | -6% | -66* | 3 | 17 | 0 | -6
Cc1ccccc1NC(=O)CCn1nc(-c2ccc(Cl)cc2)c2ccccc2c1=O | -3% | 0 | 37* | 4 | -1 | -2
O=S(=O)(Nc1ccc(C(F)(F)F)cc1)c1cccs1 | -1% | -10 | 2 | 1 | 1 | -12
Cc1cc(C)nc(/N=C(\N)Nc2ccc(S(=O)(=O)O)cc2)n1 | -4% | 5 | -12 | 2 | 0 | -1
O=C1CCCc2ccccc2N1Cc1ccc(Cl)cc1Cl | -3% | 61 | 0 | 34* | 0 | -3
CC(C)(C)NC(=O)c1oc2ccccc2c1COc1ccccc1 | -1% | 7 | -8 | 31* | 0 | 6
CCn1c(=O)cc(SCC(=O)NCc2cccnc2)c2ccccc21 | -5% | -40* | -6 | 3 | -1 | -7
Cc1cccc(-n2c(=O)[nH]c3c(C(N)=O)nc(CC(C)C)nc32)c1 | -3% | -36* | 7 | 2 | -1 | -9
SMILES | Glioma ERSR ind | D1 antag | TRHR PAM | D1 ag | TRHR ag | D1 PAM
CCCNC(=O)Cn1c(=O)oc2cc(S(=O)(=O)N3CC(C)CC(C)C3)ccc21 (configuration not stated) | 1% | -10 | -1 | 0 | -1 | -8
O=C(Cc1cccs1)Nc1nc(-c2ccc(F)cc2F)cs1 | -4% | -44* | 6 | 15 | 0 | 8
O=C(CSCCO)Nc1ccc(C23CC4CC(CC(C4)C2)C3)cc1 | -1% | 20 | 9 | 5 | 0 | 2
O=C(NNc1ccccn1)C(=O)NNS(=O)(=O)c1ccc(Cl)cc1 | -4% | / | / | / | / | /
CS(=O)(=O)Nc1ccc(C(=O)NCc2ccc3c(c2)OCO3)cc1 | -3% | -2 | -5 | 3 | 1 | -9
COc1cc(Nc2cc(C)nc3ncnn23)cc(OC)c1OC | -3% | -31* | -25 | 0 | 0 | -14
Cc1ccc(S(=O)(=O)N(C)c2ccc(C(=O)Nc3cccc(C)n3)cc2)cc1 | 1% | -21 | -10 | 7 | -2 | -6
O=[N+]([O-])c1ccc(N/N=C2/CCCCC2c2ccccn2)cc1 (configuration not stated) | 19% | -59* | -1 | 2 | 0 | 9
CCOc1cc(C2c3c(n[nH]c3C)C(=O)N2c2ccc(C)cc2)ccc1O (configuration not stated) | 1% | -78* | -4 | 1 | 0 | -4
COc1cc(/C=C/C(=O)c2ccc(C)cc2)ccc1OCC#N | -6% | 2 | -2 | 2 | 0 | 14
CCOC(=O)c1cccc(NC(=O)CC2C(=O)N(c3ccc(OC)cc3)C(=O)N2C2CCCC2)c1 (configuration not stated) | 2% | -35* | 5 | 7 | 0 | -4
CCOC(=O)c1c(C)n(C)c2ccc(OC)c(NC(=O)CN3CCSCC3)c12 | -3% | 6 | 3 | 1 | 0 | 2
O=C1N=c2ccccc2=C1c1sc(=S)n(CC2CCCO2)c1O (configuration not stated) | 2% | -27 | 0 | 5 | -1 | -1
CCCCOC(=O)c1cccc(NC(=O)c2cc3ccccc3o2)c1 | -9% | -4 | 0 | 30* | 4 | -3
O=C(CN1C(=O)CSc2ccc(S(=O)(=O)N3CCCC3)cc21)Nc1cccc(Cl)c1 | -4% | 2 | 2 | 3 | 0 | -2
Fc1ccc(SCCc2ccncc2)cc1 | 0% | -34*! | -2 | 9 | 0 | -10
CC(=O)c1ccc(S(=O)(=O)N2CCC(NC(=O)Nc3cccc(F)c3)CC2)cc1 | -4% | -34* | -4 | 0 | -2 | 0
CCN1CCN(C(=O)c2ccc(CSc3ccc(C)cc3)cc2)CC1 | -1% | 5 | 21 | 183* | 0 | 21
O=C(NNC(=O)C1CCN(Cc2ccccc2)CC1)c1cccc(Cl)c1 | -5% | -62* | 4 | 6 | 1 | -11
Cc1cc(NO)c(C(C)C)cc1N=O | -6% | -29 | 1 | 36* | -1 | -10
S=C(NCc1ccco1)Nc1ccc(Oc2ccccc2)cc1 | 5% | -6 | 1 | 21 | -1 | -3
